Sampled rows, rich in hits. Any-hit rate of the full collection: about 19%.
HT1080 IDH1KD tx: toxicity to HT-1080 IDH1 knockdown cells (counter line). HT-1080 IDH1 knockdown viability, ATP luminescence, 48 h. Potency, µM (titrated, usually from 46.1 µM), for the others: at the top dose activity, negative = toxicity, actives largely listed as cytotoxic. actives 2% (n = 360,000);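 also: 0% = DMSO wells and -100% = cell-free medium wells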
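HT-1080-IDH1KD cells (IDH1 knocked down), 750/well in RPMI with 5% FBS, treated with compound 48 h at 37 degrees C. Viability by CellTiter-Glo luminescence, normalised to DMSO and no-cell wells; concentration-response curves classed.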
KB-V1 cytotox: KB-V1 MDR subline cytotoxicity; KB-V1 MDR cells viability, CellTiter-Glo, 72 h; Potency, µM (series often up to 46.1 µM), usual class: cytotoxic; actives 3.4% (n = 400,000); AID 1347076; also: nearly all actives have a fitted effect of over 60% in size
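KB-V1, DMEM (no phenol red) + 10% FBS; cpd pin-transferred, titration series; 72 h, 37 degrees C; CellTiter-Glo, luminescence. Data normalized, curve-fit.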
HT1080NT lethal: kills 2HG-producing HT-1080-NT fibrosarcoma cells; HT-1080-NT fibrosarcoma viability, CellTiter-Glo ATP luminescence, 48 h; Potency, µM (top dose mostly 46.1 µM), without a hit: at the highest dose activity, negative = less viability, hits mostly cytotoxic; actives 1.6% (n = 360,000); AID 686970;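 also: NT is the 2HG producing partner of a matched IDH1 knockdown line; 0% = DMSO-treated cells and -100% = media-only wells without cells; nearly all actives have a fitted effect of over 55% in size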
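HT-1080-NT fibrosarcoma cells (2HG-overproducing), 750 cells/well in RPMI with 5% FBS, dosed after 2 h and incubated 48 h at 37C. CellTiter-Glo luminescence normalized to DMSO and no-cell wells; concentration-response curves fitted and classed.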
DT40 TDP1 CPT: DT40-hTDP1 cell growth loss with CPT; chicken DT40 Tdp1-/-;hTDP1 cells + 20 nM CPT, ATP luminescence, 48 h; actives 12% (n = 420,000); AID 686979; Potency, µM (titrated, usually from 46.2 µM), for inactives: top-dose activity change, negative = growth inhibition, hits mostly inhibitors; also: nearly all actives have a fitted effect of over 55% in size
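Cell growth measured by CellTiter-Glo luminescence after a minimum 48 h, 37 C compound exposure with 20 nM CPT in Tdp1-knockout DT40 cells stably expressing hTDP1, seeded 400/well; qHTS titration format.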
KB-3-1 tox: kills parental KB-3-1 adenocarcinoma cells | KB-3-1 viability, CellTiter-Glo ATP luminescence, 72 h | Potency, µM (titrated, usually from 46.1 µM), actives largely listed as cytotoxic | actives 1.4% (n = 400,000) | AID 1347075; also: nearly all actives have a fitted effect of over 60% in size
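Using CellTiter-Glo luminescence, growth of non-resistant KB-3-1 adenocarcinoma cells is assessed 72 h after pin-tool compound addition at 37 °C. Normalized responses across the concentration series yield fitted curves.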
DT40 TDP1 no CPT: qHTS for Inhibitors of human tyrosyl-DNA phosphodiesterase 1 (TDP1): qHTS in cells in absence of CPT | DT40 Tdp1-/- hTDP1 cells, no CPT, ATP luminescence, 48 h | Potency, µM (highest dose often 46.2 µM), for the others: at the top dose activity change, negative = growth inhibition, usual class: inhibitors | actives 15% (n = 420,000) | AID 686978, 2013; also: nearly all actives have a fitted effect of over 55% in size
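Seeded 400 DT40-hTDP1 cells/well (vehicle DMSO, no 20 nM CPT); pinned compounds; ≥48 hr at 37 °C; CellTiter-Glo luminescence as viability measure.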
* marks the source's active call; other numbers are inactive results; i = inactive; ? = inconclusive; nt = no result given; [ ] = another dose, or the depositor's remark. Calls follow the shape of the dose curve; as a rule, active = well fitted curve in the direction sought with a large enough effect; inconclusive = small, poorly fitted or top-dose-only effect, or another doubt; inactive = no such curve, though single readings can be large; an effect the other way counts as inactive or inconclusive. Unless noted, % is scaled to controls: 0 for no effect and ±100 for the full control effect; potency is read from the fitted curve at half-maximal effect.

SMILES | HT1080 IDH1KD tx | KB-V1 cytotox | HT1080NT lethal | DT40 TDP1 CPT | KB-3-1 tox | DT40 TDP1 no CPT
CCCCC(=O)Nc1ccccc1C(=O)OCc1cc(=O)n2nc(C3CCCCC3)sc2n1 | nt | nt | nt | ? | nt | -28.8%
COc1ccc(-n2cc(-c3ccc(C)cc3)[n+]3c2SCC3)cc1 | 2.31µM* | i | 2.91µM* | 1.46µM* | ? | 1.3µM*
COc1cccc(CNC(=O)c2cc3c(=O)n(Cc4cccnc4)ccc3nc2C)c1 | nt | i | nt | ? | i | ?
CCCCNc1nc2c(S(=O)(=O)c3ccc(Br)cc3)nnn2c2ccsc12 | nt | i | nt | -11.7% | i | 3.2%
COCCNC(=O)c1cc(-c2cccnc2)nc2ccc(Br)cc12 | 1.7% | i | 4.1% | ? | i | ?
CCCNC(=O)NC(=O)CSc1nc2ccccc2n1CC(C)C | 4.0% | ? | 1.0% | ? | i | ?
O=C(Nc1ccc(-c2cc(C(F)(F)F)nn2-c2ccccc2)cc1)c1cccc(F)c1 | nt | nt | nt | ? | nt | 5.17µM*
CCOc1ccc(NC(=O)/C=C\C(=O)N(c2ccc(C(C)C)cc2)C(C(=O)NCc2ccco2)c2ccc(F)cc2)cc1 (centres undefined) | nt | nt | nt | 5.17µM* | nt | 13µM*
CC1=NN(C(N)=S)C(=O)C1N=Nc1ccccc1[N+](=O)[O-] (centres undefined) | 1.4% | i | 6.8% | ? | i | -20.4%
CN1CCN(C(=O)C[C@H]2CC[C@H]3[C@@H](COC[C@@H](O)CN3Cc3cccc(F)c3)O2)CC1 | 11.6% | i | 12.9% | -12.7% | i | 4.0%
COc1ccc(-c2cc(C)no2)cc1S(=O)(=O)N(C)c1cccc(C)c1 | -6.9% | i | -3.6% | -11.4% | i | ?
O=C(COC(=O)C1CCN(S(=O)(=O)c2ccc3c(c2)OCCO3)CC1)Nc1ccc(C(F)(F)F)cc1 | -8.5% | i | 0.4% | 12.1% | i | -17.4%
Cc1cc(-n2c(C)nc3ccccc3c2=O)ccc1NC(=O)c1cccc([N+](=O)[O-])c1 | nt | i | nt | 16.4µM* | i | 11.6µM*
COCCNC(=O)CCc1c(C)nc2c(c(C)nn2-c2ccc(C)cc2)c1C | -6.2% | i | 2.9% | ? | i | 18.4µM*
NC(=O)c1ccsc1NC(=O)COc1ccccc1 | ? | 13µM* | -24.1% | ? | i | -27.4%
CC(NC(=O)/C=C/c1ccc(Br)cc1)c1ccccc1 (centres undefined) | 0.8% | ? | 0.5% | 16.4µM* | i | ?
CC(C)Cn1c(N)c(C(=O)COC(=O)C2CCCCC2)c(=O)n(C)c1=O | -12.8% | i | -11.2% | 16.4µM* | i | 18.4µM*
O=C(COC(=O)c1ccc(N2CCOCC2)c([N+](=O)[O-])c1)Nc1ccc2c(c1)OCO2 | 25.7% | 8.2µM* | ? | -16.8% | ? | ?
C/C=C/c1cccc(-c2nc(C(=O)N3CCCCC3)cc3c2[C@H](CCO)N(C(=O)NC(C)C)C3)c1 | 14.7% | i | 4.3% | -9.6% | i | -21.5%
CCOC(=O)CCC(=O)Nc1ncnc2c1C(c1ccccc1)c1c(ccc3ccccc13)O2 (centres undefined) | nt | i | nt | nt | ? | nt
COc1ccc(-c2c(-c3ccccc3OC)sc3ccccc23)cc1OC | -9.8% | ? | -18.7% | ? | ? | 4.3%
Cc1ccc(S(=O)(=O)N(C)c2ccc(OC(C)C(=O)N(C)c3ccccc3)cc2)cc1 (centres undefined) | -8.2% | ? | 1.0% | 14.6µM* | i | 18.4µM*
CCOc1ccccc1C(=O)NC(C)c1ccc2c(c1)OCO2 (centres undefined) | ? | 9.2µM* | ? | 18.4µM* | ? | ?
O=C1[C@@H]2CSC(c3ccc(F)cc3)N2C(=O)N1c1ccc(Cl)cc1 (some centres undefined) | nt | i | nt | 3.0% | i | -2.0%
O=C(Nc1cccnc1Cl)c1ccc(Cl)cc1 | 18.0% | i | 20.0% | 16.6% | i | 1.0%
SMILES | HT1080 IDH1KD tx | KB-V1 cytotox | HT1080NT lethal | DT40 TDP1 CPT | KB-3-1 tox | DT40 TDP1 no CPT
CC(C(=O)NC(C)(C)C)n1c(-c2ccc3c(c2)OCO3)nc2ccccc21 (centres undefined) | -3.1% | i | 5.5% | ? | i | -26.6%
N#CCC(=O)NNC(=S)NC(=O)C(c1ccccc1)c1ccccc1 | -0.3% | i | -1.1% | -1.8% | i | -11.1%
O=C(C1=C[C@@H](c2ccc(Br)cc2)C[C@@H](OCc2ccc(CO)cc2)O1)N1CCN(Cc2ccccc2)CC1 | ? | ? | -21.2% | ? | ? | 23.1µM*
O=C(NC(=O)c1cccc(F)c1)Nc1ccc(-c2cc(C(F)(F)F)nn2-c2ccccc2)cc1 | nt | i | nt | -22.6% | i | -22.6%
COCCOC(=O)c1ccc(NC(=O)COc2ccc([N+](=O)[O-])cc2)cc1 | -16.7% | i | -13.0% | -27.6% | i | ?
CCOc1ccc(NC(=O)Cc2ccc(NC(=O)N3CCCCc4ccccc43)cc2)cc1 | nt | i | nt | 5.17µM* | i | 5.17µM*
c1ccc(-c2cn(-c3ccccc3)c3[n+]2CCCS3)cc1 | ? | i | ? | 3.26µM* | ? | 3.66µM*
C=CCn1c(SCC(=O)Nc2nccs2)nnc1-c1cc2cccc(OC)c2o1 | ? | 2.06µM* | ? | ? | i | ?
Cc1ccc(CC(=O)NC2CCCc3ccccc32)cc1C (centres undefined) | 0.3% | i | -12.4% | ? | i | ?
CCN(CC)c1ncnc2c1ncn2[C@H]1CN(Cc2ccc(F)cc2)C[C@@H](CO)O1 | 8.6% | ? | 12.6% | ? | i | -22.7%
Cc1ccc(NC(=O)CNCc2ccc(Cl)cc2Cl)cc1S(=O)(=O)N(C)C | -10.1% | 13µM* | -8.4% | ? | ? | 18.4µM*
CN(CCCNC(=O)c1cccn2c(=O)c3ccccc3nc12)Cc1ccccc1 | 20µM* | ? | ? | 22.4µM* | ? | ?
C(=C\c1ccccc1)/CN1CCN(C(c2cc3ccccc3o2)c2nnnn2-c2ccc3c(c2)OCCO3)CC1 (centres undefined) | -12.6% | i | -11.1% | 13µM* | i | 14.6µM*
O=C(Oc1ccc(F)cc1)c1cccnc1 | 20.5% | i | 3.3% | 3.0% | i | 3.2%

Assay outcomes as filed in PubChem.
